This is an account of results in ChEMBL document CHEMBL4513141, “CO-ADD screening of NIH (USA) - Clinical Collection” (2021).

Measured potencies and affinities stand elsewhere.

What is called Inhibition is the drop in the measured response relative to a control, in per cent.

In the assay the test system is Escherichia coli. Conditions: Concentration 20 uM; ASSAY_TEST Inhibition of Bacterial Growth; detection method Absorption (OD600); MEDIA CAMHB; plate type 384well; NBS; CORNING #3640; time 18 hr.
In the case of `C[C@@H]1C[C@H]2[C@@H]3CCC4=CC(=O)C=C[C@]4(C)[C@@]3(F)[C@@H](O)C[C@]2(C)[C@H]1C(=O)CO` [DESOXIMETASONE], the Inhibition stood at 7.14%.

In the case of `CC(C)[C@H](N)C(=O)OCCOCn1cnc2c(=O)nc(N)[nH]c21.Cl` [VALACYCLOVIR HYDROCHLORIDE], the Inhibition was 2.88%.

With `CC12CC3CC(C)(C1)CC(N)(C3)C2.Cl` [MEMANTINE HYDROCHLORIDE], the Inhibition turned out to be 5.88%.

For the compound `C/C=C1/[C@H]2C=C(C)C[C@]1(N)c1ccc(O)nc1C2`, the Inhibition is -0.02%.

For the compound `CC(O)CO.N[C@@H](C(=O)N[C@@H]1C(=O)N2C(C(=O)O)=C(CSc3c[nH]nn3)CS[C@H]12)c1ccc(O)cc1`, the Inhibition is on record as 5.65%.

Regarding `CC1=Nc2ccc(Cl)cc2S(=O)(=O)N1` [DIAZOXIDE], the Inhibition amounted to 5.75%.

Turning to `Cl.O=C(NCC1CCCCN1)c1cc(OCC(F)(F)F)ccc1OCC(F)(F)F` (stereo not drawn), the Inhibition is listed as -6.42%.

Turning to `CCCCC[C@H](O)/C=C/[C@H]1[C@H](O)CC(=O)[C@@H]1CCCCCCC(=O)O` [ALPROSTADIL], the Inhibition came to 6.55%.

Consider `O=C1N=C([O-])NC1(c1ccccc1)c1ccccc1.[Na+]` [PHENYTOIN SODIUM], for which the Inhibition came to 2.45%.

As to `CCC(C)(C)/N=C(\NC#N)Nc1cccnc1`, the Inhibition is given as -2.42%.

Take `CN(C)CCN(Cc1ccccc1)c1ccccn1.Cl` [TRIPELENNAMINE HYDROCHLORIDE]: the Inhibition amounted to 7.66%.

`CN1CCCC(n2nc(Cc3ccc(Cl)cc3)c3ccccc3c2=O)CC1.Cl` (stereo not drawn) [AZELASTINE HYDROCHLORIDE]: the Inhibition amounted to 3.65%.

Take `CCN(CC)CCNC(=O)c1ccc(N)cc1.Cl` [PROCAINAMIDE HYDROCHLORIDE]: the Inhibition is -0.2%.

For `Cc1cccc(C)c1OCC(C)N.Cl` (stereo not drawn) [MEXILETINE HYDROCHLORIDE], the Inhibition is 3.59%.

Regarding `CS(=O)(=O)OCCCCOS(C)(=O)=O` [BUSULFAN], the Inhibition came out at 10.16%.

As to `CCCCC(=O)O[C@H]1CC[C@H]2[C@@H]3CCc4cc(O)ccc4[C@H]3CC[C@]12C` [ESTRADIOL VALERATE], the Inhibition was determined as 3.72%.

Turning to `COc1c2occc2cc2ccc(=O)oc12` [METHOXSALEN], the Inhibition is -6.11%.

Take `O=C1c2c(O)cc(O)cc2O[C@H](c2ccc(O)c(O)c2)[C@@H]1O`: the Inhibition is -4.02%.

Consider `CC1=C(/C=C/C(C)=C/C=C/C(C)=C\C(=O)O)C(C)(C)CCC1` [ISOTRETINOIN], for which the Inhibition is listed as -1.2%.

With `Cl.NC12CC3CC(CC(C3)C1)C2` [AMANTADINE HYDROCHLORIDE], the Inhibition is given as -0.07%.

For the compound `NS(=O)(=O)Cc1noc2ccccc12` [ZONISAMIDE], the Inhibition worked out at 0.42%.

In the case of `Br.CN(C)CCCC1(c2ccc(F)cc2)OCc2cc(C#N)ccc21` (stereo not drawn) [CITALOPRAM HYDROBROMIDE], the Inhibition is given as -2.5%.

As for `C[C@@H]1C[C@H]2[C@@H]3C[C@H](F)C4=CC(=O)C(Cl)=C[C@]4(C)[C@@]3(F)[C@@H](O)C[C@]2(C)[C@@]1(O)C(=O)CO` [HALOMETASONE], the Inhibition worked out at 4.02%.

On to `CN[C@@H]1[C@H](O)[C@H](NC)[C@H]2O[C@@]3(O)C(=O)C[C@@H](C)O[C@H]3O[C@@H]2[C@H]1O.Cl.Cl.Cl.O.O.O`, for which the Inhibition stood at 29.97%.

In the case of `CC#C[C@]1(O)CC[C@H]2[C@@H]3CCC4=CC(=O)CCC4=C3[C@@H](c3ccc(N(C)C)cc3)C[C@@]21C` [MIFEPRISTONE], the Inhibition is -7.81%.

Take `N#Cc1ccc(C(c2ccc(C#N)cc2)n2cncn2)cc1` [LETROZOLE]: the Inhibition is -0.32%.

On to `NNC(=O)c1ccncc1` [ISONIAZID], for which the Inhibition is 0.87%.

As to `O=c1c(O[C@@H]2O[C@H](CO)[C@@H](O)[C@H](O)[C@H]2O)c(-c2ccc(O)c(O)c2)oc2cc(O)cc(O)c12` [ISOQUERCETIN], the Inhibition was -1.78%.

Regarding `CC(=O)O.CNC(=N)NCCC[C@H](N)C(=O)O` [TILARGININE ACETATE], the Inhibition is on record as 6.22%.

On to `Br.Br.O=C1CC2(CCCC2)CC(=O)N1CCNCC1COc2ccccc2O1` (stereo not drawn), for which the Inhibition is 6.1%.

Turning to `Cl.NC[C@H]1CC[C@H](C(=O)Oc2ccc(CCC(=O)O)cc2)CC1` [CETRAXATE HYDROCHLORIDE], the Inhibition is listed as -0.51%.

Regarding `CCCCc1nc(Cl)c(CO)n1Cc1ccc(-c2ccccc2-c2nnn[n-]2)cc1.[K+]` [LOSARTAN POTASSIUM], the Inhibition was 5.5%.

`CN1CCN(CCCN2c3ccccc3Sc3ccc(Cl)cc32)CC1.O=C(O)/C=C\C(=O)O.O=C(O)/C=C\C(=O)O` [PROCHLORPERAZINE MALEATE]: the Inhibition was 1.77%.
